EWS-Fli inh = blocks EWS/Fli oncoprotein-driven transcription | A673 NR0B1-luciferase reporter, viability-normalised | 350,000 tested, 0.67% active | inhibition, % at 12.6 µM;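 active = mean inhibition of at least 50% after viability correction, with every replicate also passing that limit; inconclusive = mean reaches 50% but only one of two replicates passes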;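 also: firefly luciferase signal divided by Alamar Blue viability fluorescence both relative to DMSO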
TROY NFkB inh = inhibitors of TROY-dependent NF-kB signaling; inhibition, % at 10 µM; Q293 LMP1-TROYcd NF-kB luciferase reporter, 4 h; 360,000 tested, 0.98% active;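 active = compounds whose plate-normalised and pattern-corrected inhibition of the luciferase reporter signal at the single screening dose is 50% or more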
LGR2 inh = Drosophila LGR2 receptor signaling inhibition. HEK293 LGR2, CRE-luciferase, bursicon-stimulated, 4 h. inhibition, % at 9.99 µM. 380,000 tested, 0.35% active;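 active = drop in luminescence signal, shown as inhibition above about 50% in the replicate tests, limit read from the data, passing the limit was not always enough; inconclusive = probably only some replicates passing the limit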;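 also: agonist challenge used bursicon conditioned medium at about half maximal strength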
PAX8 reporter = lowers PAX8-driven luciferase in RMG-I cells; RMG-I TPO-luciferase reporter, SteadyGlo, 24 h; 360,000 tested, 1.2% active; inhibition, % at 12.6 µM;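 active = mean replicate inhibition at least 60% with every replicate also reaching 60%; inconclusive = only one of the two criteria is met; inactive = mean below 60% and not all replicates reaching 60%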;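 also: luciferase light reporting Pax8 driven TPO promoter activity; plate controls were median of neutral control wells for no effect and mitoxantrone controls for full effect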
LMP1 NFkB inh = reduces LMP1-driven NF-kappaB luciferase signal | LMP1-induced NF-kappaB luciferase reporter cells, luminescence | AID 504558 | 350,000 tested, 0.69% active | inhibition, % at 12.5 µM; in the data active = inhibition above about 41%; inconclusive = no clear call, values can overlap the other calls;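 also: 0% = neutral control wells and 100% = reference inhibitor control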
TWEAK-Fn14 inh = TWEAK-Fn14 signaling inhibition | 360,000 tested, 2% active | inhibition, % at 10 µM | TWEAK-stimulated Fn14 reporter cells, luciferase luminescence, 8 h; in the data active = inhibition above about 50%
Starred values were filed as active, the others as inactive; ? = inconclusive; · = no result shown. Shown are actives, neighbours in structure and some others; about 3.2% of the full set was active somewhere.

SMILES	EWS-Fli inh	TROY NFkB inh	LGR2 inh	PAX8 reporter	LMP1 NFkB inh	TWEAK-Fn14 inh
CCc1cnc(N2[C@H](CO)[C@@H](c3ccc(C#CCC4CCCC4)cc3)[C@@H]2C#N)s1	3	·	1	35	·	·
CC(=NNC(=S)N1CC2CCC(CC2)C1)c1cnccn1	3	-8	-1	16	66*	-10
CN(C)c1ccc(N/C=C/C(=O)c2ccccc2)cc1	·	23	·	·	-73	95*
CCN(CC)S(=O)(=O)c1ccc2[nH]cc(C(=O)NCCN3CCCCCC3)c(=O)c2c1	·	-50	10	·	0	17
Cc1ccc(OCCC(=O)OCC(=O)c2c(N)n(CC(C)C)c(=O)n(C)c2=O)cc1	4	23	5	-6	72*	-17
C[C@H](CO)N1C[C@H](C)[C@@H](CN(C)C(=O)c2cccc(F)c2)Oc2ncc(-c3cncnc3)cc2C1=O	-20	·	7	·	·	·
CC(C)c1ccc(/C=C/C(=O)Nc2nncs2)cc1	18	37	64*	-106	-23	50
COCC(=O)Nc1ccc2c(c1)OC[C@H](C)N(C(=O)c1cccnc1)C[C@H](C)[C@@H](OC)CN(C)C2=O	-4	·	1	·	·	·
Cc1ccc(-c2cc3c(N=O)c4ccccc4c-3n[nH]2)cc1	80*	88*	95*	-79	63*	103*
CN1C(=O)c2cc(NC(=O)c3ccc(F)cc3)ccc2OC[C@@H]2O[C@H](CC(=O)NCC3CCCCC3)CC[C@@H]21	24	·	-4	51	·	·
Cc1noc(C)c1NC(=O)Nc1cccc2c1O[C@@H](CN(C)Cc1ccncc1)[C@@H](C)CN([C@H](C)CO)C2=O	·	·	7	0	·	·
CNc1nc(Nc2ccc(C)c(Cl)c2)c2cnn(C)c2n1	11	14	-25	-10	7	39
Cc1ccccc1-c1ccc2c(c1)O[C@@H](CN(C)Cc1ccncc1)[C@H](C)CN([C@H](C)CO)S2(=O)=O	66*	·	0	·	·	·
COc1ccccc1S(=O)(=O)N[C@H]1C=C[C@@H](CC(=O)NCc2cccc(F)c2)O[C@H]1CO	0	·	-15	6	·	·
CC(C)Cc1nc2sc3c(NCc4ccco4)ncnc3c2c2c1COC(C)(C)C2	·	24	·	·	-7	52*
CCC(=O)N1CC2(C1)CN(S(C)(=O)=O)[C@@H](CO)c1c2c2ccc(OC)cc2n1C	-7	·	-2	·	·	·
O=S1(=O)C=C(SCCN2CCCCC2)c2ccccc21	·	-13	·	·	12	-22
COc1cccc(-c2ccc3c(c2)[C@@H]2[C@@H](CCN2C(=O)CC2CC2)[C@H](CO)N3C)c1	-4	·	4	67*	·	·
CN(c1ccccc1)S(=O)(=O)c1cccc(NC(=O)c2cc(=O)c3ccccc3o2)c1	16	49	67*	-10	5	51*
C[C@@H]1CCCCO[C@@H](CN(C)C(=O)Nc2ccccc2)[C@H](C)CN([C@H](C)CO)C(=O)c2cc(NC(=O)Nc3ccc(C(F)(F)F)cc3)ccc2O1	6	·	-5	86*	·	·
O=C(NCc1ccco1)/C(=C/c1ccc(C(F)(F)F)cc1)c1nc2ccccc2[nH]1	·	31	-61	-90	4	18
O=C(OCc1ccccc1)N(CCCCN(CCCNCc1ccccc1)C(=O)OCc1ccccc1)CCCNCc1ccccc1	?	34	3	98*	-47	102*
CC(C)NC(=O)N(C)C[C@H]1Oc2cc(-c3ccncc3)ccc2S(=O)(=O)N([C@@H](C)CO)C[C@H]1C	1	·	0	·	·	·
COc1ccc(-c2n[nH]c(C)c2-c2ccc(Cl)cc2)c(O)c1OC	·	42	·	44	33	55*
C=CCOc1cccc(C(=O)/C=C2/C(=O)Nc3ccccc32)c1	54*	29	5	0	6	30
SMILES	EWS-Fli inh	TROY NFkB inh	LGR2 inh	PAX8 reporter	LMP1 NFkB inh	TWEAK-Fn14 inh
C[C@@H]1CN([C@@H](C)CO)C(=O)Cc2cc(NC(=O)CCC(F)(F)F)ccc2O[C@H]1CN(C)Cc1ccc(-c2ccccc2)cc1	33	·	42	100*	·	·
c1ccc(-c2noc(C3CCC3)n2)nc1	-44	-8	-16	-20	·	1
O=C(c1ccc(S(=O)(=O)c2cccc(Cl)c2)c([N+](=O)[O-])c1)N1CCN(Cc2ccccc2)CC1	·	33	5	46	13	84*
CCCNC(=O)C[C@H]1CC[C@@H]2[C@@H](COc3ccc(NC(=O)COC)cc3C(=O)N2C)O1	4	·	-11	-16	·	·
COc1ccc(S(=O)(=O)Nc2ccc3c(c2)C(=O)N([C@H](C)CO)C[C@@H](C)[C@@H](CN(C)Cc2ccc(C(F)(F)F)cc2)OCCCC[C@@H](C)O3)cc1	18	·	9	110*	·	·
OC1CCC2CN3CCc4c([nH]c5ccccc45)C3CC2C1 (stereo not given)	-15	-5	·	·	·	35
Cc1noc(C)c1NC(=O)N(C)C[C@@H]1Oc2c(NC(=O)Nc3ccc(F)cc3)cccc2C(=O)N([C@@H](C)CO)C[C@@H]1C	-2	·	6	1	·	·
O=C(Nc1nc(-c2cccs2)cs1)c1ccc(S(=O)(=O)N2CCCCC2)cc1	-12	38	12	31	6	59*
Cc1ccc(C(=O)COC(=O)c2cccc(NC(=O)c3ccc([N+](=O)[O-])cc3[N+](=O)[O-])c2)cc1	·	59*	·	·	-13	43
O=S(=O)(/C(=C\c1ccc(C(F)(F)F)cc1)c1nc2ccccc2[nH]1)c1ccccc1	·	54*	·	·	1	100*
Cc1csc(NC(=O)CSc2nnc(-c3ccc(Cl)cc3)n2N)n1	·	-12	-8	·	-3	2
O=C(Nc1ccc(N2CCOCC2)c(S(=O)(=O)Nc2ccccc2Cl)c1)c1ccccc1	7	17	5	16	2	14
CCC(=O)Nc1ccc2c(c1)C(=O)c1ccccc1C2=O	·	-55	·	·	-8	-18
COc1cccc(OC)c1OC(=O)C1CC(=O)N(c2ccc3c(c2)OCCO3)C1 (stereo not given)	17	16	-15	7	1	68*
O=C(NCCC1=CCCCC1)c1ccc(=O)oc1	·	2	·	·	-6	-21
Nc1[nH]n(-c2ccccc2)c(=O)c1N=Nc1ccc2c(c1)OCCO2	21	51*	36	-63	-68	68*
Cc1cccc(/C(N)=N/OC(=O)c2ccc(Br)o2)c1	·	-53	-29	-123	-28	-41
CCC(=O)c1ccc(N2CCN(C(=O)c3ccc(F)cc3)CC2)c(F)c1	7	17	11	18	-7	-4

From PubChem
